# Counter-ions that a name gives are not always drawn. ± gives the standard deviation of the averaged measurements.
# What was measured:
# [1] = test system: Saccharomyces cerevisiae BY4741 SeMeCo community; assay: mean cell size (pixel area) (pixels); higher = larger cells; conditions: 10 µM; 24 h; SM minimal medium
# Procedure, shortened: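 A four-plasmid fluorescent Saccharomyces cerevisiae BY4741 community was tested; each plasmid complements one auxotrophy and carries a fluorescent marker. An overnight preculture at OD600 = 1.0 was diluted to OD600 = 0.3, and 70 µl was added to 384-well plates acoustically predosed with drug (final 10 µM) in SM medium for 24 h. Cells were fixed with paraformaldehyde and imaged by automated confocal microscopy, with analysis in Harmony. Mean cell pixel area per well is averaged over 3 replicates. Same SeMeCo high-content imaging drug screen: Selleck FDA-approved drugs at 10 µM, 24 h in SM medium, 384-well plates, 3 replicates.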
# [2] = test system: Saccharomyces cerevisiae BY4741 SeMeCo community; assay: z-score of subpopulation abundance vs DMSO median, subpopulation auxotrophic for M; higher = larger share of this subpopulation than in DMSO controls; conditions: 10 µM; 24 h; SM minimal medium; subpopulation (auxotrophy): M
# Procedure, shortened: (§1)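 Four plasmids, each restoring a single auxotrophy and encoding a distinct fluorescent protein, were carried by a Saccharomyces cerevisiae BY4741 community. After overnight growth to OD600 1.0 and dilution to 0.3, 70 µl per well was grown for 24 h in minimal SM medium on 384-well plates acoustically predosed with library drugs at 10 µM final. Following paraformaldehyde fixation, automated confocal microscopy was used, with single-auxotroph fluorescent strains defining thresholds and autofluorescence correction. Subpopulation abundance was then scored as a z-score against the vehicle-well median.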
# [3] = test system: Saccharomyces cerevisiae BY4741 SeMeCo community; assay: z-score of subpopulation abundance vs DMSO median, subpopulation auxotrophic for L; higher = larger share of this subpopulation than in DMSO controls; conditions: 10 µM; 24 h; SM minimal medium; subpopulation (auxotrophy): L
# Procedure, shortened: as §1
# [4] = test system: Saccharomyces cerevisiae BY4741 SeMeCo community; assay: z-score of subpopulation abundance vs DMSO median, subpopulation auxotrophic for U; higher = larger share of this subpopulation than in DMSO controls; conditions: 10 µM; 24 h; SM minimal medium; subpopulation (auxotrophy): U
# Procedure, shortened: as §1
# [5] = test system: Saccharomyces cerevisiae BY4741 SeMeCo community; assay: z-score of subpopulation abundance vs DMSO median, subpopulation auxotrophic for H; higher = larger share of this subpopulation than in DMSO controls; conditions: 10 µM; 24 h; SM minimal medium; subpopulation (auxotrophy): H
# Procedure, shortened: as §1
# [6] = test system: Saccharomyces cerevisiae BY4741 SeMeCo community; assay: z-score of subpopulation abundance vs DMSO median, subpopulation auxotrophic for LM; higher = larger share of this subpopulation than in DMSO controls; conditions: 10 µM; 24 h; SM minimal medium; subpopulation (auxotrophy): LM
# Procedure, shortened: as §1
# [7] = test system: Saccharomyces cerevisiae BY4741 SeMeCo community; assay: z-score of subpopulation abundance vs DMSO median, subpopulation auxotrophic for HM; higher = larger share of this subpopulation than in DMSO controls; conditions: 10 µM; 24 h; SM minimal medium; subpopulation (auxotrophy): HM
# Procedure, shortened: as §1
# [8] = test system: Saccharomyces cerevisiae BY4741 SeMeCo community; assay: z-score of subpopulation abundance vs DMSO median, subpopulation auxotrophic for HU; higher = larger share of this subpopulation than in DMSO controls; conditions: 10 µM; 24 h; SM minimal medium; subpopulation (auxotrophy): HU
# Procedure, shortened: as §1
# [9] = test system: Saccharomyces cerevisiae BY4741 SeMeCo community; assay: z-score of subpopulation abundance vs DMSO median, subpopulation auxotrophic for UM; higher = larger share of this subpopulation than in DMSO controls; conditions: 10 µM; 24 h; SM minimal medium; subpopulation (auxotrophy): UM
# Procedure, shortened: as §1
# [10] = test system: Saccharomyces cerevisiae BY4741 SeMeCo community; assay: z-score of subpopulation abundance vs DMSO median, subpopulation auxotrophic for HL; higher = larger share of this subpopulation than in DMSO controls; conditions: 10 µM; 24 h; SM minimal medium; subpopulation (auxotrophy): HL
# Procedure, shortened: as §1
# [11] = test system: Saccharomyces cerevisiae BY4741 SeMeCo community; assay: z-score of subpopulation abundance vs DMSO median, subpopulation auxotrophic for HLU; higher = larger share of this subpopulation than in DMSO controls; conditions: 10 µM; 24 h; SM minimal medium; subpopulation (auxotrophy): HLU
# Procedure, shortened: as §1
# [12] = test system: Saccharomyces cerevisiae BY4741 SeMeCo community; assay: z-score of subpopulation abundance vs DMSO median, subpopulation auxotrophic for HUM; higher = larger share of this subpopulation than in DMSO controls; conditions: 10 µM; 24 h; SM minimal medium; subpopulation (auxotrophy): HUM
# Procedure, shortened: as §1
# [13] = test system: Saccharomyces cerevisiae BY4741 SeMeCo community; assay: z-score of subpopulation abundance vs DMSO median, subpopulation auxotrophic for LUM; higher = larger share of this subpopulation than in DMSO controls; conditions: 10 µM; 24 h; SM minimal medium; subpopulation (auxotrophy): LUM
# Procedure, shortened: as §1
# [14] = test system: Saccharomyces cerevisiae BY4741 SeMeCo community; assay: z-score of subpopulation abundance vs DMSO median, subpopulation auxotrophic for HLUM; higher = larger share of this subpopulation than in DMSO controls; conditions: 10 µM; 24 h; SM minimal medium; subpopulation (auxotrophy): HLUM
# Procedure, shortened: as §1
# [15] = test system: Saccharomyces cerevisiae BY4741 SeMeCo community; assay: z-score of prototroph abundance vs DMSO median; higher = larger share of this subpopulation than in DMSO controls; conditions: 10 µM; 24 h; SM minimal medium; subpopulation (auxotrophy): Prototroph
# Procedure, shortened: as §1
# [16] = test system: Saccharomyces cerevisiae BY4741 SeMeCo community; assay: z-score of subpopulation abundance vs DMSO median, subpopulation auxotrophic for LU; higher = larger share of this subpopulation than in DMSO controls; conditions: 10 µM; 24 h; SM minimal medium; subpopulation (auxotrophy): LU
# Procedure, shortened: as §1
# [17] = test system: Saccharomyces cerevisiae BY4741 SeMeCo community; assay: z-score of subpopulation abundance vs DMSO median, subpopulation auxotrophic for HLM; higher = larger share of this subpopulation than in DMSO controls; conditions: 10 µM; 24 h; SM minimal medium; subpopulation (auxotrophy): HLM
# Procedure, shortened: as §1
Structure (SMILES),mean cell size [1],z-score of subpopulation abundance [2],z-score of subpopulation abundance [3],z-score of subpopulation abundance [4],z-score of subpopulation abundance [5],z-score of subpopulation abundance [6],z-score of subpopulation abundance [7],z-score of subpopulation abundance [8],z-score of subpopulation abundance [9],z-score of subpopulation abundance [10],z-score of subpopulation abundance [11],z-score of subpopulation abundance [12],z-score of subpopulation abundance [13],z-score of subpopulation abundance [14],z-score of prototroph abundance [15],z-score of subpopulation abundance [16],z-score of subpopulation abundance [17]
COCCCOc1ccnc(C[S+]([O-])c2nc3ccccc3[nH]2)c1C (stereo not drawn) [Rabeprazole],12.5 ± 0.21,-1.07,1.62,0.43,2.01,-0.33,0.01,0.85,-0.92,1.62,1.71,0.23,0.63,0,–,–,–
CC1(C)S[C@@H]2[C@H](NC(=O)COc3ccccc3)C(=O)N2[C@H]1C(=O)O [Penicillin V potassium salt],11.8 ± 0.2,–,-1.58,0.95,-1.14,0.22,0.44,0.49,0.57,-0.72,-0.94,-0.23,-0.32,-1.08,0.29,-0.1,-0.74
COC(=O)C1=C(C)NC(C)=C(C(=O)OCCN(C)Cc2ccccc2)C1c1cccc([N+](=O)[O-])c1 (stereo not drawn) [Nicardipine HCl],–,1.01,–,-0.42,0.19,1.01,0.65,0,0.26,–,0.11,0.62,–,-0.44,-0.59,–,-0.22
CCN1CC(CCN2CCOCC2)C(c2ccccc2)(c2ccccc2)C1=O (stereo not drawn) [Doxapram HCl],12.5 ± 0.14,0,–,0.42,-0.42,-0.29,-0.61,-0.57,0.7,-1.3,-0.53,0.9,-0.43,–,0.14,–,-1.09
Cc1nc2n(c(=O)c1CCN1CCC(c3noc4cc(F)ccc34)CC1)CCCC2 [Risperidone],–,-0.08,–,0.56,0.92,0.47,–,0.99,0.87,0.49,0.19,1.02,0.14,-0.21,-0.99,–,0.11
COc1ccccc1OCC(O)CN1CCN(CC(=O)Nc2c(C)cccc2C)CC1 (stereo not drawn) [Ranolazine],12.5 ± 0.23,0.23,0.18,-0.29,-0.13,0.68,–,–,0.37,-0.42,-0.21,0.18,0.49,0.5,-0.25,–,–
CS(=O)(=O)c1ccc(C2=C(c3ccccc3)C(=O)OC2)cc1 [Rofecoxib],12.3 ± 0.16,0.64,–,-0.52,0.29,1.55,1.11,–,0.95,0.69,1.31,–,1.28,0.43,-0.48,–,1.01
Nc1cc(C(Cl)=C(Cl)Cl)c(S(N)(=O)=O)cc1S(N)(=O)=O [Clorsulon],12.46 ± 0.016,-0.33,0.16,–,0.76,-0.35,0.02,0.32,0.16,0.48,0.22,0.92,1.09,0.24,-0.96,–,–
CO[C@H]1C[C@@H]2CC[C@@H](C)[C@@](O)(O2)C(=O)C(=O)N2CCCC[C@H]2C(=O)O[C@H]([C@H](C)C[C@@H]2CC[C@@H](OCCO)[C@H](OC)C2)CC(=O)[C@H](C)/C=C(\C)[C@@H](O)[C@@H](OC)C(=O)[C@H](C)C[C@H](C)/C=C/C=C/C=C/1C [Everolimus (RAD001)],14.17 ± 0.11,-1.38,-0.87,2.5,15.9,–,22.4,27.1,12.8,12.2,22.9,–,12.4,24,–,–,19
NC(=O)OCC(COC(N)=O)c1ccccc1 [Felbamate],–,-0.21,-0.15,-0.1,-0.6,-1.27,-1.32,–,-0.58,-0.42,-1.23,-0.71,-0.77,–,1.19,–,–
COc1ccc2cc3[n+](cc2c1OC)CCc1cc2c(cc1-3)OCO2 [Berberine Sulfate],12.3 ± 0.28,–,-1.84,1.36,-0.31,-0.28,0.24,0.8,0.73,-0.5,0.06,0.71,-0.27,-0.34,-0.5,-0.21,0.13
NC[C@@H]1O[C@H](O[C@H]2[C@@H](O)[C@H](O[C@@H]3[C@@H](O)[C@H](N)C[C@H](N)[C@H]3O[C@H]3O[C@H](CO)[C@@H](O)[C@H](O)[C@H]3N)O[C@@H]2CO)[C@H](N)[C@@H](O)[C@@H]1O [Paromomycin Sulfate],12.31 ± 0.12,1.04,0.88,–,0.2,1.42,1.15,–,-0.2,0.39,-0.44,–,0.8,0.85,-0.33,–,0.02
CCCN(CCc1cccs1)[C@H]1CCc2c(O)cccc2C1 [Rotigotine],12.6 ± 0.31,0.93,0.33,-1.74,-0.04,1.22,1.47,-1.03,–,0.46,-0.16,-0.69,-0.27,–,0.61,–,–
CO/N=C1\C[C@]2(C[C@@H]3C[C@@H](C/C=C(\C)C[C@@H](C)/C=C/C=C4\CO[C@@H]5[C@H](O)C(C)=C[C@@H](C(=O)O3)[C@]45O)O2)O[C@H](/C(C)=C/C(C)C)[C@H]1C [Moxidectin],12.4 ± 0.18,–,0.29,0.66,–,0.55,1.1,2.12,0.37,1.14,1.24,1.33,–,-0.1,-0.99,0.03,1.14
C#C[C@]1(O)CC[C@H]2[C@@H]3CCC4=CC(=O)CC[C@@H]4[C@H]3C(=C)C[C@@]21CC [Etonogestrel],–,–,-0.43,1.19,–,-0.7,-1.24,0.83,0.08,-0.29,0.5,-0.52,-0.63,–,0.26,0.5,-0.55
